# Assay results taken from PubChem BioAssay AID1274 (Emory University Molecular Libraries Screening Center, 2008).
# Hit rate of the full screen: of about 220,000 compounds, about 1,100 (0.5%) were called active.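 Rule for the calls: active = inhibition above about 30% (limit read from the data); inactive = the rest.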 Shown is part of a subset that was picked to be rich in actives.
# Biological target: Neutrophil cytosol factor 1 (Homo sapiens) (UniProt P14598)
# Assay: blockers of p47phox binding to p22phox – biochemical, uHTS, NADPH oxidase regulatory subunit, primary screen (AID 1274);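 note: 0% = p47phox with labelled peptide and 100% = labelled peptide alone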
# Conditions: p47phox/p22phox peptide binding, fluorescence polarization, 2 h; at 24.7 µM; stronger effect = higher value
# Neutrophil cytosol factor 1 (Homo sapiens), sequence (P14598 whole entry, looked up): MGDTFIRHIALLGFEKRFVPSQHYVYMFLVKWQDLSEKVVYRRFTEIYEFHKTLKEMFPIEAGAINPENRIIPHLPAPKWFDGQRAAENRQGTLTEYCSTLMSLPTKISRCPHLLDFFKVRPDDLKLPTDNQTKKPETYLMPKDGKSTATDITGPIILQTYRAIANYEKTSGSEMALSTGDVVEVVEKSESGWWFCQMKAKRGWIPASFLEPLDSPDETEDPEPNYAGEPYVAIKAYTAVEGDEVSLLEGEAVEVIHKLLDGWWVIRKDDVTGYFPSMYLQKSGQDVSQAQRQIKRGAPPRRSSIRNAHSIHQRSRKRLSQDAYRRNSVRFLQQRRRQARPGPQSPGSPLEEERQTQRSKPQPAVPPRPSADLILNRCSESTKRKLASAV
row,Structure (SMILES),inhibition
1,CCc1ccc(-c2nn(-c3ccccc3)cc2CSC(=N)N)cc1,51% (active)
2,CCn1c(SCc2ccc(C)cc2)nnc1-c1nn(-c2ccccc2)ccc1=O,-13% (inactive)
3,Cc1ccc(Nc2nc(Cl)c(C=O)s2)cc1,-45% (inactive)
4,N#C/C(=C/c1ccc(N2CCCCC2)o1)C(=O)NCCc1c[nH]c2ccccc12,41.9% (active)
5,Cc1nc2nc(SCC(=O)NCc3ccco3)nn2c(C)c1Cc1ccccc1,39.5% (active)
6,O=[N+]([O-])c1ccc2c(c1)C(O)n1nc(-c3ccccc3)nc1S2 (stereo not drawn),-0.84% (inactive)
7,COc1ccc(-c2csc(-c3cccs3)n2)cc1OC,-15.5% (inactive)
8,Oc1ccc2ccccc2c1C=Nc1ccccc1,-17.1% (inactive)
9,COc1cc(C(=O)NCc2ccc3c(c2)cc(C)n3C)cc(OC)c1OC,1.37% (inactive)
10,Cn1c(SCC(=O)OC2CCCCC2)nnc1-c1ccc(S(=O)(=O)N2CCCC2)cc1,-1.77% (inactive)
11,CC1=C/C(=N\OS(=O)(=O)c2ccccc2)C=CC1=O,53.2% (active)
12,O=c1[nH]n(-c2ccc([N+](=O)[O-])cc2)c(=O)c2ccccc12,43.7% (active)
13,Cc1c(C)c(C)c2[nH]c(=S)[nH]c2c1C,-7.18% (inactive)
14,COc1cccc(-n2c(SCC(=O)c3c[nH]c4ccccc34)nc3ccccc3c2=O)c1,-14.5% (inactive)
15,COc1ccc(COCC(O)CN2CCC(C(N)=O)CC2)cc1 (stereo not drawn),-6.99% (inactive)
16,CCn1c(CNS(=O)(=O)c2ccc(Cl)cc2)n[nH]c1=S,-6.22% (inactive)
17,NC(=O)NC(=O)CSc1nc2cc([N+](=O)[O-])ccc2n1-c1cccc(C(F)(F)F)c1,-1.12% (inactive)
18,COc1ccc(CNC(=O)CCC(=O)Nc2nnc(C(C)C)s2)cc1,-6.23% (inactive)
19,Cc1ccnc(NS(=O)(=O)c2ccc(NC(=O)c3ccc(S(=O)(=O)N(C)C)cc3)cc2)n1,93.9% (active)
20,CCOC(=O)C1CCN(c2ncnc3c2c(-c2ccccc2)cn3-c2ccc(C)cc2)CC1,-0.04% (inactive)
21,CCn1cc(C(=O)NCCCN2CCCCCC2)c(=O)c2cc(S(=O)(=O)N3CCc4ccccc4C3)ccc21,-1.11% (inactive)
22,COc1ccc2oc(-c3cccc(NC(=O)CSc4ccc(Cl)cc4)c3)nc2c1,152% (active)
23,CC1CC(NC(=O)/C(C#N)=C/c2ccc[nH]2)CC(C)(C)C1 (stereo not drawn),-2.3% (inactive)
24,Cc1nc2c(-c3ccc(F)cc3)c(C)nn2c(C)c1CCC(=O)N1CCN(c2ccccn2)CC1,-1.7% (inactive)
25,CCOC(=O)N1CCN(CCC(=O)Nc2cc(OC)ccc2OC)CC1,3.79% (inactive)

row,Structure (SMILES),inhibition
1,Cc1cc(=O)[nH]c(=S)[nH]1,-3.01% (inactive)
2,COC(=O)CSc1nccc(-c2cccs2)n1,57.9% (active)
3,O=C(c1cccc(C(=O)N2CCc3ccccc32)n1)N1CCc2ccccc21,45.6% (active)
4,CC1=C(C)C(=O)OC(C(C)C2CCC3C4CC=C5CC(OC6OC(COC7OC(CO)C(O)C(O)C7O)C(O)C(O)C6O)CC(O)C5(C)C4CCC23C)C1 (stereo not drawn),-3.03% (inactive)
5,Oc1oc(-c2ccccc2Br)nc1/C=N/c1ccccn1,-6.08% (inactive)
6,CC1Cc2ccccc2N1C(=O)CSc1nc2ccccc2o1 (stereo not drawn),-13.1% (inactive)
7,CC(C)(C)C(=O)OCc1nc(-c2ccc(O)c(O)c2)cs1,-9.67% (inactive)
8,COC(=O)c1sc(=S)n(-c2ccccc2)c1N,0.99% (inactive)
9,Cc1nnc(NC(=O)CSc2nccn2-c2cccc(C)c2C)s1,-2.14% (inactive)
10,O=C(NCc1ccccn1)c1c(O)c2c([nH]c1=O)CCCC2,-12.3% (inactive)
11,COc1cc(N2CCCC2)c(OC)cc1/C=C(/C#N)c1cccc(Br)c1,41.6% (active)
12,CC(Oc1ccc(-c2ccccc2)c(F)c1)c1ccn(S(=O)(=O)c2cccc3ccccc23)n1 (stereo not drawn),30.5% (active)
13,Cc1cc(C)c2nc(-c3ccco3)cc(C(=O)O)c2c1,-9.96% (inactive)
14,COc1cc(OC)cc(-c2nc3ccccc3c(=O)n2NC(=O)c2cccnc2Cl)c1,-17.9% (inactive)
15,COc1cc(OC)cc(-c2nc3nc(C)c(CCC(=O)NCc4ccco4)c(C)n3n2)c1,-14.7% (inactive)
16,COc1ccc(-c2ccnc(SCC(=O)N3CCOCC3)n2)cc1,-7.88% (inactive)
17,CCOC(=O)C1(S(=O)(=O)c2ccccc2)CCN(Cc2ccccc2)CC1,-0.94% (inactive)
18,CCOC(=O)N1CCN(C(c2cccnc2)c2ccc3cccnc3c2O)CC1 (stereo not drawn),6.02% (inactive)
19,Oc1c(CN2CCN(c3ccc(F)cc3)CC2)cc(Cl)c2cccnc12,11.9% (inactive)
20,COCCOC(=O)C1=C(C)Nc2nc(C)nn2C1c1ccccc1 (stereo not drawn),-2.35% (inactive)
21,COC(=O)CN1C(=O)N/C(=C/c2ccc(OC)c(C)c2OC)C1=O,5.97% (inactive)
22,COc1ccc(N2C(=O)CNC2=S)cc1,41.5% (active)
23,NC(N)=N/N=C/c1ccc(OCc2ccc(Cl)cc2Cl)cc1,103% (active)
24,Cc1ncn2cc(-c3ccc(Cl)cc3Cl)[nH]c(=O)c12,0.92% (inactive)
25,O=C(Nc1cccc(NC(=O)c2ccco2)c1)c1cnccn1,-22.1% (inactive)

row,Structure (SMILES),inhibition
1,CCc1ccc(C2C(C#N)=C(N)N(N(C)C)C3=C2C(=O)CCC3)s1 (stereo not drawn),-16.9% (inactive)
2,O=C(NN1C(=O)C2CCCCC2C1=O)c1ccco1 (stereo not drawn),8.97% (inactive)
3,COc1ccccc1C1/C(=C(/O)c2ccc(OC(C)C)cc2)C(=O)C(=O)N1c1cc(C)on1 (stereo not drawn),54.4% (active)
4,Cc1cccc(C)c1NC(=O)C1(N(C(=O)c2ccccn2)c2ccc(O)cc2)CCCCC1,-4.76% (inactive)
5,COc1ccc(NC(=O)CCN2CCCC2)c(OC)c1,-2.15% (inactive)
6,CCOC(=O)C1CCN(C(=O)c2oc3ccc(S(=O)(=O)N4CCCCCC4)cc3c2C)CC1,-9.11% (inactive)
7,Oc1ccc(N=Nc2nccs2)c(O)c1,-48.9% (inactive)
8,COc1cccc(C(=O)Nc2ccc(N3CCCC3)cc2)c1,-24.3% (inactive)
9,O=c1ccnc(Nc2ccc(Cl)cc2)[nH]1,-15.2% (inactive)
10,CSc1sc(C)cc1C1C(C#N)=C(N)N(c2cccnc2)C2=C1C(=O)CCC2 (stereo not drawn),40.6% (active)
11,Oc1ccc2ccccc2c1N=Nc1nccs1,59.9% (active)
12,O=C(Cc1cccc2ccccc12)Nc1ccc2oc(-c3ccccc3)nc2c1,-10.3% (inactive)
13,COc1ccc(/C=C/C(=O)OCC(=O)NCc2cccs2)cc1OC,-9.49% (inactive)
14,CCN1CCN(C(c2cccnc2)c2cc(Cl)c3cccnc3c2O)CC1 (stereo not drawn),38.2% (active)
15,Cc1cccc(NC(=O)CSc2nnc(CCNC(=O)OC(C)(C)C)o2)c1C,-4.83% (inactive)
16,CC(C)NC(=S)N1CCN(C(c2ccccc2)c2ccccc2)CC1,-3.69% (inactive)
17,O=C(NN1C(=O)C2C(C1=O)C1C=CC2C12CC2)c1ccccc1Cl (stereo not drawn),43.4% (active)
18,C=CCC1(C#N)C(=S)NC(C)=C(C(=O)OCC)C1c1ccccc1 (stereo not drawn),-0.89% (inactive)
19,COc1cccc(OCC(=O)NNC(=O)c2cnccn2)c1,-5.83% (inactive)
20,CCC1(C)Cc2c(sc3nc(SC)[nH]c(=O)c23)CO1 (stereo not drawn),-0.95% (inactive)
21,CCOC(=O)c1sc(=S)n(-c2cccc(OC)c2)c1N,-12.7% (inactive)
22,CN1/C(=C\C(=O)c2oc3ccccc3c2N)C(C)(C)c2ccccc21,-9.12% (inactive)
23,CC(C)OCCCNc1nc2c(c(=O)n(Cc3ccccc3F)c(=O)n2C)n1C,-4.4% (inactive)
24,O=C1N/C(=C/c2cccs2)C(=O)N1Cc1ccc(F)cc1,-8.47% (inactive)
25,COc1ccc(N2C(=O)CC(SC(C)C)C2=O)cc1 (stereo not drawn),-5.28% (inactive)

row,Structure (SMILES),inhibition
1,CCc1ccc(NC(=O)CN2C(=O)CSC2=O)cc1,1.09% (inactive)
2,O=C(CSc1ccc([N+](=O)[O-])cn1)Nc1ccc(N2CCOCC2)cc1,2.81% (inactive)
3,COc1cc(OC)cc(C(=O)OCC(=O)Nc2sccc2C(N)=O)c1,-13.4% (inactive)
4,Cc1cc(C)cc(OCC(=O)Nc2ccc(S(=O)(=O)Nc3ccccn3)cc2)c1,-4.16% (inactive)
5,CN1CCC(=NNC(=O)CN(c2cccc(Cl)c2)S(C)(=O)=O)CC1,6.83% (inactive)
6,COC(C[C@@H](O)[C@H](C)[C@H](O)COCc1ccccc1)OC,-7.85% (inactive)
7,Cc1ccc(SCC(=O)c2cc(C)c(OC(=S)N(C)C)c(C)c2)cc1,-4.09% (inactive)
8,COc1ccc(/C=N/n2nnnc2N)cc1OC,31.6% (active)
9,Fc1ccccc1Cn1cnc(NC(=S)NCCc2ccccc2)n1,5.03% (inactive)
10,COc1ccccc1C1/C(=C(/O)c2ccc(C)cc2)C(=O)C(=O)N1Cc1ccco1 (stereo not drawn),-0.55% (inactive)
11,O=C(CSc1ccc2nnc(-c3ccccc3)n2n1)N1CCCc2ccccc21,9.14% (inactive)
12,COc1ccc2oc(N)c(C=O)c(=O)c2c1,-6.85% (inactive)
13,CC(=O)Nc1cccc(Oc2cc(C#N)c(C#N)cc2N2CCOCC2)c1,-5.37% (inactive)
14,Cn1c(C(=O)O)ccc1S(=O)(=O)N(Cc1ccccc1)Cc1ccccc1,0.4% (inactive)
15,CCOC(=O)c1ccc(S(=O)(=O)N(CCO)Cc2cc3cc(OC)c(OC)cc3[nH]c2=O)cc1,-9.36% (inactive)
16,Cc1ccc(SCC(=O)NC(=O)NCc2ccco2)c(C)c1,-8.32% (inactive)
17,COc1cc(C2C(C(=O)Nc3ccc(F)cc3)=C(C)Nc3nc(CCCO)nn32)cc(OC)c1OC (stereo not drawn),8.1% (inactive)
18,OC(CN1C2=NCCCN2c2ccccc21)c1ccc(Br)cc1 (stereo not drawn),-5.7% (inactive)
19,COc1ccccc1CC(=O)Nc1ccc(F)cc1F,6.55% (inactive)
20,CC(C)N1CCC(N2CCN(Cc3cccnc3)CC2CCO)CC1 (stereo not drawn),-4.11% (inactive)
21,N#C/C(=C/c1ccc(-c2ccccc2[N+](=O)[O-])o1)C(=O)NCCN1CCCCC1,2.84% (inactive)
22,CC(=O)c1c(N)n(C)c(=O)n(C)c1=O,-3.86% (inactive)
23,O=C(O)CCc1nc2cc(Cl)ccc2n(Cc2ccccc2)c1=O,-13.1% (inactive)
